Laboratory results taken from PubChem BioAssay.
The source made the active and inactive calls.

What was measured:
[1] = tested on: Plasmodium falciparum Sir2 (PF13_0152, Sir2A); experiment: pfSir2 binders on small-molecule microarrays, primary screen, biochemical, small-molecule microarray, 635 nm fluorescence (AID 1098); conditions: small-molecule microarray binding, fluorescence 635 nm; higher = more signal;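 further: score merges spot fluorescence intensity with its signal-to-noise ratio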
[2] = small-molecule microarray binders of probe aDKK1, primary screen, biochemical, biotinylated probe, 635/667 nm fluorescence (AID 1099); conditions: higher = more signal;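 further: score merges 667nm spot fluorescence with signal to noise across triplicate slides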
[3] = small-molecule microarray binders of probe aCHRDL2, primary screen, biochemical, biotinylated probe, 635/667 nm fluorescence (AID 1100); conditions: higher = more signal
[4] = splicing luciferase reporter signal modulators, primary screen, spliceosome inhibition project, cell-based, HEK293, splice +/- reporter (AID 1101); conditions: luminescence, 24 h, higher = more signal, called active from +8 up or from −8 down;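 further: HEK293 cells carrying a splicing-competent luciferase reporter gene; test concentration not given here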
[5] = biological target: Fibroblast growth factor 10 (Homo sapiens) (UniProt O15520); experiment: FGF10 binders on small-molecule microarrays, primary screen, biochemical, small-molecule microarray, 635 nm fluorescence (AID 1102); conditions: FGF10 binding, fluorescence 635 nm, higher = more signal
[6] = tested on: glycogen synthase kinase-3 (GSK3A per assay name; protocol says GSK3B); experiment: GSK3 binders on small-molecule microarrays, primary screen, biochemical, small-molecule microarray, 635 nm fluorescence, GSK3A (AID 1103); conditions: small-molecule microarray binding, fluorescence 635 nm; higher = more signal; further: the record names both GSK3A and GSK3B
[7] = biological target: Epidermal growth factor receptor (Homo sapiens) (UniProt P00533); experiment: EGFR binders on small-molecule microarrays, primary screen, biochemical, small-molecule microarray, 635 nm fluorescence (AID 1104); conditions: EGFR binding, higher = more signal;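 further: score merges 667 nm emission intensity with spot signal to noise over triplicate slides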
[8] = biological target: Follistatin-related protein 3 (Homo sapiens) (UniProt O95633); experiment: FSTL3 binders on small-molecule microarrays, primary screen, biochemical, small-molecule microarray, 635 nm fluorescence (AID 1105); conditions: FSTL3 binding, higher = more signal;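 further: score merges emission near 667 nm and signal to noise per printed spot across three slides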
[9] = biological target: Dickkopf-related protein 1 (Homo sapiens) (UniProt O94907); experiment: DKK1 binders on small-molecule microarrays, primary screen, biochemical, small-molecule microarray, 635 nm fluorescence scan (AID 1106); conditions: DKK1 binding, higher = more signal;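 further: score merges emission near 667 nm with signal to noise over three replicate slides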
[10] = tested on: Inhibin beta A chain (activin A); experiment: INHBA (activin A) binders on microarrays, primary screen, biochemical, small-molecule microarray, 635 nm fluorescence scan (AID 1107); conditions: small-molecule microarray binding, higher = more signal;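 further: mouse activin A protein probed at 4.33 µg/mL on printed slides; score merges bound-protein fluorescence near 667 nm with spot signal-to-noise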
[11] = tested on: Human papillomavirus type 1a protein E7 (residues 44-93); experiment: HPV1a E7 fragment binders on microarrays, primary screen, biochemical, small-molecule microarray, residues 44-93, 635 nm fluorescence (AID 1108); conditions: small-molecule microarray binding, fluorescence 635 nm; higher = more signal;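 further: E7 fragment applied at 1 µg/mL in TBST for 1 h at 4 C; score combines spot fluorescence with its signal to noise ratio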
[12] = modulators of HCV replicon luciferase signal, primary screen, HCV replication inhibitor project, Huh7 cells, luciferase reporter (AID 1109); conditions: 48 h, higher = more signal;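 further: huh7 hepatoma cells harbouring a luciferase neomycin HCV replicon reporter; luciferase luminescence as measure of HCV replicon replication; test concentration not given here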
[13] = biological target: Left-right determination factor 2 (Homo sapiens) (UniProt O00292); experiment: LEFTY2 binders on small-molecule microarrays, primary screen, biochemical, small-molecule microarray, 635 nm fluorescence scan (AID 1110); conditions: LEFTY2 binding, higher = more signal
[14] = biological target: Calmodulin-1 (Homo sapiens) (UniProt P0DP23); experiment: CALM1 binders on microarrays, EGTA buffer, profiling panel, biochemical, small-molecule microarray, Cy5-labelled CALM1 (AID 1111); conditions: Cy5-CALM1 binding fluorescence, higher = more signal;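 further: labelled calmodulin applied in Tris saline Tween buffer holding calcium plus EGTA and DTT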
[15] = biological target: Calmodulin-1 (Homo sapiens) (UniProt P0DP23); experiment: calcium-bound CALM1 binders on microarrays, profiling panel, artefact control for SMM control-protein annotation, biochemical, small-molecule microarray, Cy5-labelled CALM1, plus calcium (AID 1112); conditions: Cy5-CALM1 binding fluorescence, higher = more signal;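 further: score merges spot fluorescence with signal to noise from triplicate slides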
[16] = small-molecule microarray binders of probe aWnt5a, primary screen, biochemical, biotinylated probe, 635/667 nm fluorescence (AID 1113); conditions: higher = more signal;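 further: score merges 667 nm fluorescence intensity with signal-to-noise per printed feature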
[17] = small-molecule microarray binders of probe aShh, primary screen, biochemical, biotinylated probe, 635/667 nm fluorescence (AID 1114); conditions: higher = more signal;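 further: probe is biotin-labelled aShh protein from a stem cell growth factor screen; measures binding of labelled protein to compounds printed on the slide; score merges feature fluorescence at 667 nm with signal-to-noise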
[18] = small-molecule microarray binders of probe aNog, primary screen, biochemical, biotinylated probe, 635/667 nm fluorescence (AID 1115); conditions: higher = more signal;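 further: probe is biotinylated aNog protein used at 0.15 µg/mL for 1 h at 4 C; z-score combines 667 nm fluorescence of each spot with its signal to noise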
[19] = biological target: Torsin-1A-interacting protein 1 (Homo sapiens) (UniProt Q5JTV8); experiment: LAP1 binders from COS7 cell lysate, primary screen, small-molecule microarray, 635/667 nm fluorescence (AID 1116); conditions: COS7-hLAP1 lysate binding, 635 nm fluorescence, higher = more signal
[20] = biological target: Alpha-bungarotoxin (Bungarus multicinctus) (UniProt P60615); experiment: alpha-bungarotoxin binders on microarray, profiling panel, artefact control for SMM control protein annotation, biochemical, small-molecule microarray, Alexa647 label, 635/667 nm fluorescence (AID 1117); conditions: alpha-BTX-A647 binding fluorescence, higher = more signal
Alpha-bungarotoxin (Bungarus multicinctus), sequence (P60615 whole entry, looked up): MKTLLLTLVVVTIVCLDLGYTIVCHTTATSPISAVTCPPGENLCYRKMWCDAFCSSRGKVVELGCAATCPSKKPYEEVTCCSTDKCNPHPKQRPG

Follistatin-related protein 3 (Homo sapiens), sequence (O95633 whole entry, looked up): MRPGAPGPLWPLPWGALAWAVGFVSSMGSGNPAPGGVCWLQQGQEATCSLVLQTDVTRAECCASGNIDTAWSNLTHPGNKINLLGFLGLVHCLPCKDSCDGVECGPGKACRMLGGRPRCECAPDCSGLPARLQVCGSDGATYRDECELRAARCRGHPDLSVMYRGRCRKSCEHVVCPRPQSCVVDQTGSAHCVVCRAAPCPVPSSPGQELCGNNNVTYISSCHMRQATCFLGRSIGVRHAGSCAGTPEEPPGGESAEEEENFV
Epidermal growth factor receptor (Homo sapiens), sequence (P00533 whole entry, looked up): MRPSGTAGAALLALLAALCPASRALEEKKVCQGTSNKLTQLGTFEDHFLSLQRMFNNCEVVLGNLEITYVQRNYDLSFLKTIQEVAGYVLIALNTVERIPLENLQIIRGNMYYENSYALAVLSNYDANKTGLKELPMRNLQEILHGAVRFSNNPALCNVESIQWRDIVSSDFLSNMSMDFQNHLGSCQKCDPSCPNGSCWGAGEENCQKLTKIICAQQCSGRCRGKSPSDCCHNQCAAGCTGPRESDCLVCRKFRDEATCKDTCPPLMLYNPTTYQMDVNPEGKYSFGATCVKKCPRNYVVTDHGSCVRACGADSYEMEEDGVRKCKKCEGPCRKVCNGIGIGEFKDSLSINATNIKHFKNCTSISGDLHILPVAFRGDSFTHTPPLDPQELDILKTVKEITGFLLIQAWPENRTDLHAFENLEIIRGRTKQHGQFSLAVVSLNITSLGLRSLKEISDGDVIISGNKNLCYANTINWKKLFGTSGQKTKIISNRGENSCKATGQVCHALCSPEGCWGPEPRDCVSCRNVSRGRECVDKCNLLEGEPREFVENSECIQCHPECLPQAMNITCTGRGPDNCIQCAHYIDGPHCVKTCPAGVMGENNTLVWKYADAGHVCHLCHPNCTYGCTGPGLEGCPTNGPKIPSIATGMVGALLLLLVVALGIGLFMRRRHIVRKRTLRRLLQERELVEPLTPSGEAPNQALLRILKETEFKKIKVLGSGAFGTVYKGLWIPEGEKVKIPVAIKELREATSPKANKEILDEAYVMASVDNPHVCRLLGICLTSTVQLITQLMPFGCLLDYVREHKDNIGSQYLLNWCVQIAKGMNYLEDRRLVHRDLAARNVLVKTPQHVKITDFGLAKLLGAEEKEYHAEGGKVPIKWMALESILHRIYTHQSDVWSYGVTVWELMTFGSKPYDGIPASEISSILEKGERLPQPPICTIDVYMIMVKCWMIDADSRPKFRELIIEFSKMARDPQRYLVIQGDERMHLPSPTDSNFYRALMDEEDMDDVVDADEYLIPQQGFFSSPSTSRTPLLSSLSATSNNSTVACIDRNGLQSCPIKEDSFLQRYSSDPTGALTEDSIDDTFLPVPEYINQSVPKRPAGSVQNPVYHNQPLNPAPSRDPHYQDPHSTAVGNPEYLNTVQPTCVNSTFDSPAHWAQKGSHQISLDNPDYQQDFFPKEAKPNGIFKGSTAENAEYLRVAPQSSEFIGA
Left-right determination factor 2 (Homo sapiens), sequence (O00292 whole entry, looked up): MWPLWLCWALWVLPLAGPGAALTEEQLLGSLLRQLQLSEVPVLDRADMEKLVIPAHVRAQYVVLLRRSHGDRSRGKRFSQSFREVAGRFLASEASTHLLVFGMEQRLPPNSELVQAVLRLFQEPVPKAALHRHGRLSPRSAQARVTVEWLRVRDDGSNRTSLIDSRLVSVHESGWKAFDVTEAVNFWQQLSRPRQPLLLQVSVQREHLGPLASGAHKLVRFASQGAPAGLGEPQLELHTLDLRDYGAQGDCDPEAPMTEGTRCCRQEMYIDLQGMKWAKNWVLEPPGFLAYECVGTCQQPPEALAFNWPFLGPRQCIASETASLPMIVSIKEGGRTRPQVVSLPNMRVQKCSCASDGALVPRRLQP
Torsin-1A-interacting protein 1 (Homo sapiens), sequence (Q5JTV8 whole entry, looked up): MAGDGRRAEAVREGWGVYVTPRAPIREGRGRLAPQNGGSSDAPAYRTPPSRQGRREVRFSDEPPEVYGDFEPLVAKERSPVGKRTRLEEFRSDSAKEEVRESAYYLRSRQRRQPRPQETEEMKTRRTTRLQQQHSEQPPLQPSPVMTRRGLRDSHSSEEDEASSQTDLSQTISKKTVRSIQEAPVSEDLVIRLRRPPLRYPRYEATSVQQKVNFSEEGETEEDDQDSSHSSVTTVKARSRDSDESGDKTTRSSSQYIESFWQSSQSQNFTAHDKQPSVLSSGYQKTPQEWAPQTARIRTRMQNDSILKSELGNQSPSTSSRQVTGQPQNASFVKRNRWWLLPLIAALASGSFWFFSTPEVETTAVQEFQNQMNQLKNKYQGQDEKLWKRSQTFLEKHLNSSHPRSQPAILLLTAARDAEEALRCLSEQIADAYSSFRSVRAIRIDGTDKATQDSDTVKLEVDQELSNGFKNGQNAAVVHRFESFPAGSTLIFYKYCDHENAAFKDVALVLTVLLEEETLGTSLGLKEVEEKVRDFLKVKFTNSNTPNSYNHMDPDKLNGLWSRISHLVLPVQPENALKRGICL
Dickkopf-related protein 1 (Homo sapiens), sequence (O94907 whole entry, looked up): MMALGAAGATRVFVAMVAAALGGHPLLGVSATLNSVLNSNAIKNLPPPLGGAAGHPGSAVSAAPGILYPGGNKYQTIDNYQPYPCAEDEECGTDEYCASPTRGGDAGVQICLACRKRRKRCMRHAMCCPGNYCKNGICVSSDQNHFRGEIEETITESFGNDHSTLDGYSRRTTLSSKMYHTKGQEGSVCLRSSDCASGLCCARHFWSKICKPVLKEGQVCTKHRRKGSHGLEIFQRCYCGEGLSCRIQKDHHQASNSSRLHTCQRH
Fibroblast growth factor 10 (Homo sapiens), sequence (O15520 whole entry, looked up): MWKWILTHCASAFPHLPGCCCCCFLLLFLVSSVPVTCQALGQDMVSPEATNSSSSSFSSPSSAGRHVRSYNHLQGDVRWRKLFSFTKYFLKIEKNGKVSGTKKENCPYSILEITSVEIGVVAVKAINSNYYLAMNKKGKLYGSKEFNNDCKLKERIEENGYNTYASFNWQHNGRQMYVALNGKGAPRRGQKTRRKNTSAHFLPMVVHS

Row | Compound | composite z-score [1] | composite z-score [2] | composite z-score [3] | z-score [4] | composite z-score [5] | composite z-score [6] | composite z-score [7] | composite z-score [8] | composite z-score [9] | composite z-score [10] | composite z-score [11] | z-score [12] | composite z-score [13] | composite z-score [14] | composite z-score [15] | composite z-score [16] | composite z-score [17] | composite z-score [18] | composite z-score [19] | composite z-score [20]
1 | CC[C@@H]1C=C(C(=O)O)[C@H](c2cccc3ccccc23)N1S(=O)(=O)c1ccc(C)cc1 | 0.819 | 0.0149 | 0.0792 | 0.756 (inactive) | 0.51 | 0.466 | 0.294 | 0.495 | 0.153 | 1.02 | 0.828 | 0.0731 | 0.132 | 1.45 | 0.725 | 0.0742 | -0.17 | 0.526 | 0.909 | -0.158
2 | C#CCN1[C@@H](Cc2ccc(O)cc2)C(=O)O[C@H](Cc2ccccc2)[C@@H]1/C=C/C1CC1 | -0.0032 | -0.366 | -0.337 | 1.99 (inactive) | 0.172 | -0.102 | 0.002 | -0.149 | 0.0874 | 0.718 | -0.513 | -3.22 | 0.207 | -0.458 | -0.587 | -0.18 | 0.163 | -0.113 | -0.188 | 0.0577
3 | COc1cc2c(cc1O)C=[N+](Cc1cc3c(cc1Br)OCO3)CC2 | 1.73 | 0.0055 | 0.591 | -0.244 (inactive) | -0.445 | -1.06 | -0.486 | -1.04 | -1.05 | 0.655 | -0.411 | -0.537 | -0.678 | -1.01 | -0.0978 | -0.16 | -0.16 | -0.492 | -0.479 | -2.64
4 | C=CC[C@]1(C(=O)NCc2ccccc2)N=C(c2ccc(OCCCO)cc2)O[C@H]1c1ccccc1CN=[N+]=[N-] | 1.51 | 0.709 | 0.899 | -0.169 (inactive) | 1.19 | 1.24 | 0.171 | 1.39 | 0.607 | 0.835 | 1.42 | -2.42 | 0.13 | 0.764 | 0.358 | -0.001 | -0.0146 | -0.516 | 0.854 | 0.361
5 | CC(C)[C@@H](C(=O)O)n1cc(C2(O)CCCCC2)nn1 | 0.221 | -0.184 | -0.55 | -0.291 (inactive) | 0.928 | 1.09 | 0.15 | 0.457 | 0.301 | -0.352 | 0.875 | -0.465 | 0.21 | 0.539 | 0.0141 | -0.201 | -0.0738 | -0.0809 | 0.563 | 0.184
6 | C=CC[C@@]1(C(=O)N2CCCCC2)N=C(c2ccc(OCCCO)cc2)O[C@@H]1c1ccccc1N=[N+]=[N-] | 0.763 | 1.19 | 1.07 | -0.212 (inactive) | 0.925 | 0.742 | 0.249 | 0.657 | -0.0197 | 1.03 | 1.46 | -1.62 | 0.227 | 1.27 | 0.613 | 0.0472 | 0.214 | 1.54 | 1.05 | 2.11
7 | O=C(CS)NCCCCCNC(=O)[C@H]1C[C@H]2C(=O)NCC(=O)N2[C@H]1c1ccc(O)cc1 | 0.394 | -0.164 | 0.699 | -1.35 (inactive) | -1.04 | -1.32 | -0.641 | -0.749 | -0.887 | -0.583 | -1.12 | 0.464 | -0.55 | -0.0906 | -0.0879 | -0.256 | -0.214 | -0.175 | -0.736 | -0.129
8 | CCOC(=O)[C@H]1C/C=C/C[C@H](C(=O)OCC)C(=O)O[C@H]2[C@@H](OC)O[C@H](CO)[C@@H](OC(=O)c3ccc(Br)cc3)[C@@H]2OC1=O | -0.009 | -0.444 | 0.44 | -1.25 (inactive) | 0.88 | -0.51 | 0.0445 | 0.366 | 0.34 | 0.802 | 0.215 | -2.74 | 0.466 | 0.389 | 0.502 | -0.0704 | 0.134 | 0.0795 | 0.863 | 0.369
9 | CCCC=C(CCC)[C@@H](NS(=O)(=O)c1ccc(Cl)cc1)c1ccc(C(=O)OC)cc1 | 0.456 | 0.113 | -0.461 | 0.184 (inactive) | 0.401 | 0.836 | 0.228 | -0.445 | 0.291 | 0.28 | 1.31 | 0.677 | -0.0953 | -0.246 | -0.526 | -0.183 | -0.0386 | -0.201 | 0.892 | 1.29
10 | O=C(O)[C@H](Cc1ccccc1)n1cc(-c2ccccc2)nn1 | 0.0064 | -0.284 | -0.367 | -0.544 (inactive) | 0.467 | 0.569 | 0.293 | 0.179 | 0.31 | 0.267 | 0.52 | 0.36 | 0.506 | 0.14 | -0.372 | -0.152 | -0.237 | 0.297 | 0.635 | 0.327
11 | COc1cc(OC)c(C(O)C2C=CC3C(=O)NC(=O)C3N2Nc2ccccn2)cc1Br (stereo not given) | 0.968 | 0.615 | 0.483 | 0.893 (inactive) | 0.689 | 0.398 | 0.807 | 0.835 | 0.815 | 0.811 | 0.19 | 0.742 | 0.586 | 0.0037 | -0.107 | -0.0684 | -0.0769 | -0.461 | 1.17 | 0.484
